Measurements from ChEMBL document CHEMBL3988442, “University of Dundee, Small-Polar-MMV Screening Library” (2021).
For some of these results: Potency and affinity values are given separately.

Key:
Design in all cases: scale not given: direction of the effect not stated beside the values
[1] = molecular target: Protein translocase subunit SecA (Escherichia coli (strain K12)) (UniProt P10408); assay: Assay to Identify E. coli SecA ATPase Inhibitors; format: functional; details: 30 µM
[2] = molecular target: T1, Ubiquitin-activating enzyme e1, putative (Leishmania donovani (strain BPK282A1)) (UniProt E9BSI1); assay: Leishmania donovani Ubiquitin Activating Enzyme (LdE1); format: functional; details: 30 µM
T1 sequence (whole entry): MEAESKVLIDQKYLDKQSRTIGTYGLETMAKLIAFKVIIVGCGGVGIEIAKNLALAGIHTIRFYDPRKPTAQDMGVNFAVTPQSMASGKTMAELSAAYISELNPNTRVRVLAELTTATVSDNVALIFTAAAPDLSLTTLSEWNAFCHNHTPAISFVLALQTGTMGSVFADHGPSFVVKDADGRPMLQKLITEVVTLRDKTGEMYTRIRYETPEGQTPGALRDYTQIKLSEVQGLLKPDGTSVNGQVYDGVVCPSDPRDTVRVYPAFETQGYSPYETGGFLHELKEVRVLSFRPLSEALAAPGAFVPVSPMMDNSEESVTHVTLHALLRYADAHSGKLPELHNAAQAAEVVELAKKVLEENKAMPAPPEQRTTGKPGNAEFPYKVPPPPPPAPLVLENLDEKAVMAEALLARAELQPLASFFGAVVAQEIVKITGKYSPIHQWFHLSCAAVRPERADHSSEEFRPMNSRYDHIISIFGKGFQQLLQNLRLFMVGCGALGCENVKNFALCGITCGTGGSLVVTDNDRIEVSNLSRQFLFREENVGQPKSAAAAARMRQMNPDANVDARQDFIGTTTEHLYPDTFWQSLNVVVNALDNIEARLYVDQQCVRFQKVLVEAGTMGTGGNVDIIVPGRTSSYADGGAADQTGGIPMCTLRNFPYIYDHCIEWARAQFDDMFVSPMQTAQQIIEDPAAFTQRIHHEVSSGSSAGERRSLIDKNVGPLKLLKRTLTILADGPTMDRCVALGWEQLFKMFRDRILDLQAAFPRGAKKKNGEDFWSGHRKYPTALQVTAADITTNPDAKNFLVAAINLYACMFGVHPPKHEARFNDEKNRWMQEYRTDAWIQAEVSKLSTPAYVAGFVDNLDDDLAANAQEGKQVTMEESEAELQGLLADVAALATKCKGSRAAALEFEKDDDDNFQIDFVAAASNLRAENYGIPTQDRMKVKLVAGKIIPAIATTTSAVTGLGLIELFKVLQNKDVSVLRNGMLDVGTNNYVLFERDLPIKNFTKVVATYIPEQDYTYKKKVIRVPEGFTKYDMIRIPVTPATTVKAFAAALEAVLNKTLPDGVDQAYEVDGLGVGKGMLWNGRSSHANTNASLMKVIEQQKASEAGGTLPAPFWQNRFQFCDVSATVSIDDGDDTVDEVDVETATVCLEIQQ

[3] = molecular target: AMP-activated protein kinase, AMPK (Homo sapiens) (UniProt P54646+O43741+P54619+Q9UGJ0+Q9Y478+Q13131+Q9UGI9); assay: AMP-dependent Kinase enzyme assay. An in vitro enzyme assay that detects ADP turnover that is directly proportional to AMPK activity. This uses naive AMPK that is activated during the assay with MK-8722; format: functional; details: 30 µM
[4] = molecular target: Sialic acid-binding Ig-like lectin 9 (Homo sapiens) (UniProt Q9Y336); assay: Hs-Siglec9 ALPHAscreen SOP 20170721; details: 10 µM
Sialic acid-binding Ig-like lectin 9 (Homo sapiens), sequence (Q9Y336 whole entry): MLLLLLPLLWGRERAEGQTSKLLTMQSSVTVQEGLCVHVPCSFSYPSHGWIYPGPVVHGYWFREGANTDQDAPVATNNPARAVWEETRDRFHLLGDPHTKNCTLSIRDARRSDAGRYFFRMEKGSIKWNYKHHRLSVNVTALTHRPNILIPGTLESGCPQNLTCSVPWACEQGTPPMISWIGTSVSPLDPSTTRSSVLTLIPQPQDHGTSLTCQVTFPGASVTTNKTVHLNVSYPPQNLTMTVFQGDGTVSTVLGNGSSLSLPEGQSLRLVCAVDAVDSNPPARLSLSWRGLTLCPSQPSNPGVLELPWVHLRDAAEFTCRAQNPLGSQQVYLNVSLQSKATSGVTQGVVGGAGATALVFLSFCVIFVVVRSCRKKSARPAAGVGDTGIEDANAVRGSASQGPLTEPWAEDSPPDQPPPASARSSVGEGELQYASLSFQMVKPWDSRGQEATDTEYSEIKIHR

Trypanosoma cruzi = assay: Trypanosoma cruzi phosphomannomutase and mannose-1-phosphate guanylyltransferase assay; format: functional; details: 10 µM
[5] = molecular target: T2, Arginase-2, mitochondrial (Homo sapiens) (UniProt P78540); assay: in vitro enzyme assay to detect the production of urea directly proportional to the activity of Arginase II; format: functional; details: 33.3 µM; note: in the data most compounds retested in dose-response had high values
T2 sequence (whole entry): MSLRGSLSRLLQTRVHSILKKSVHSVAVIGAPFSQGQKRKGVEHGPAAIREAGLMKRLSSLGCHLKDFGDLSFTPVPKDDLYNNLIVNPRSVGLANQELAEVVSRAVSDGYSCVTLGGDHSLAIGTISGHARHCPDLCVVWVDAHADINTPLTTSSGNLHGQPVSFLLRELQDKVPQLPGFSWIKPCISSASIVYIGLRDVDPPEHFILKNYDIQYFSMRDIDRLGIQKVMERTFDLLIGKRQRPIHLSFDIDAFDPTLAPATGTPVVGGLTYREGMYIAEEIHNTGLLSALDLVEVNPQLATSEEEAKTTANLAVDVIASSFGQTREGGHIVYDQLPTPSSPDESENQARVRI

[6] = molecular target: T3, Proteasome subunit beta (Trypanosoma cruzi) (UniProt O96673); assay: Trypanosoma cruzi proteasome chymotrypsin-like activity (TcProtChymo) assay.; note: in the data most compounds retested in dose-response had high values; format: functional; details: 9.37 µM
T3 sequence (whole entry): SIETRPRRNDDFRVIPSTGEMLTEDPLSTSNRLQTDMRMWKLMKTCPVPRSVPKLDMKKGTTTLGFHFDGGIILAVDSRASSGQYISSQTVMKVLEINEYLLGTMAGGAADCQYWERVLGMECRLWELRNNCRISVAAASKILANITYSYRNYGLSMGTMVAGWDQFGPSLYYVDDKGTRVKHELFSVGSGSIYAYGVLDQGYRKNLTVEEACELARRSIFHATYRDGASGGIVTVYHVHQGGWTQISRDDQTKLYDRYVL

Homo sapiens = species on record: Homo sapiens; assay: To identify inhibition of the IFN signalling (Jak-Stat) pathway via expression of an eGFP reporter gene under the control of an IFN-stimulated response element (ISRE) containing MxA promoter.; format: functional; details: 30 µM
[7] = molecular target: T4, Tyrosyl-tRNA synthetase, putative (Trypanosoma cruzi (strain CL Brener)) (UniProt Q4DSP6); assay: Trypanosoma cruzi tyrosyl tRNA synthetase (TcYRS) _High Tyrosine SOP; format: functional; details: 30 µM; note: in the data most compounds retested in dose-response had high values
T4 sequence (whole entry): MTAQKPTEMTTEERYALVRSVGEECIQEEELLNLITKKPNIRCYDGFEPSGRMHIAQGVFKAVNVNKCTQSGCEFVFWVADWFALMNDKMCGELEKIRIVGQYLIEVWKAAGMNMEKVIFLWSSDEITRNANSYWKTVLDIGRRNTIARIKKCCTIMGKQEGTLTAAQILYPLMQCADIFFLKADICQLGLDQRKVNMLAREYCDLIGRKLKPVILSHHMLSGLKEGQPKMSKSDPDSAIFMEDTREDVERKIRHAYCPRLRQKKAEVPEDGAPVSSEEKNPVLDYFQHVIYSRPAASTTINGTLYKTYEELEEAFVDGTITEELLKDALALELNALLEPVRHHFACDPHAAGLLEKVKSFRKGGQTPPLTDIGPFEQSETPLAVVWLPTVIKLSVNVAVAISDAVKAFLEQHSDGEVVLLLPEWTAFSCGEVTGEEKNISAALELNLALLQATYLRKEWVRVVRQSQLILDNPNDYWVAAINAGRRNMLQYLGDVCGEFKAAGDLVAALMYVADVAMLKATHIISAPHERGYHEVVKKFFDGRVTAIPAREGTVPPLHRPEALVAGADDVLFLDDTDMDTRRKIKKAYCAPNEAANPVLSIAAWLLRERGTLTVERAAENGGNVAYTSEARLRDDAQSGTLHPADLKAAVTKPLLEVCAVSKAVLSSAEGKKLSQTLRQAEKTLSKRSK

[8] = molecular target: T4, Tyrosyl-tRNA synthetase, putative (Trypanosoma cruzi (strain CL Brener)); assay: Trypanosoma cruzi tyrosyl tRNA synthetase (TcYRS) SOP; format: functional; details: 30 µM
[9] = molecular target: Chromo domain-containing protein 1 (Saccharomyces cerevisiae (strain ATCC 204508 / S288c) (Baker's yeast)) (UniProt P32657); assay: ScCHD-1 Enzyme Inhibition Assay; format: functional; details: 30 µM; note: in the data most compounds retested in dose-response had high values
Chromo domain-containing protein 1 (Saccharomyces cerevisiae (strain ATCC 204508 / S288c) (Baker's yeast)), sequence (P32657 whole entry, the tested form may be a part): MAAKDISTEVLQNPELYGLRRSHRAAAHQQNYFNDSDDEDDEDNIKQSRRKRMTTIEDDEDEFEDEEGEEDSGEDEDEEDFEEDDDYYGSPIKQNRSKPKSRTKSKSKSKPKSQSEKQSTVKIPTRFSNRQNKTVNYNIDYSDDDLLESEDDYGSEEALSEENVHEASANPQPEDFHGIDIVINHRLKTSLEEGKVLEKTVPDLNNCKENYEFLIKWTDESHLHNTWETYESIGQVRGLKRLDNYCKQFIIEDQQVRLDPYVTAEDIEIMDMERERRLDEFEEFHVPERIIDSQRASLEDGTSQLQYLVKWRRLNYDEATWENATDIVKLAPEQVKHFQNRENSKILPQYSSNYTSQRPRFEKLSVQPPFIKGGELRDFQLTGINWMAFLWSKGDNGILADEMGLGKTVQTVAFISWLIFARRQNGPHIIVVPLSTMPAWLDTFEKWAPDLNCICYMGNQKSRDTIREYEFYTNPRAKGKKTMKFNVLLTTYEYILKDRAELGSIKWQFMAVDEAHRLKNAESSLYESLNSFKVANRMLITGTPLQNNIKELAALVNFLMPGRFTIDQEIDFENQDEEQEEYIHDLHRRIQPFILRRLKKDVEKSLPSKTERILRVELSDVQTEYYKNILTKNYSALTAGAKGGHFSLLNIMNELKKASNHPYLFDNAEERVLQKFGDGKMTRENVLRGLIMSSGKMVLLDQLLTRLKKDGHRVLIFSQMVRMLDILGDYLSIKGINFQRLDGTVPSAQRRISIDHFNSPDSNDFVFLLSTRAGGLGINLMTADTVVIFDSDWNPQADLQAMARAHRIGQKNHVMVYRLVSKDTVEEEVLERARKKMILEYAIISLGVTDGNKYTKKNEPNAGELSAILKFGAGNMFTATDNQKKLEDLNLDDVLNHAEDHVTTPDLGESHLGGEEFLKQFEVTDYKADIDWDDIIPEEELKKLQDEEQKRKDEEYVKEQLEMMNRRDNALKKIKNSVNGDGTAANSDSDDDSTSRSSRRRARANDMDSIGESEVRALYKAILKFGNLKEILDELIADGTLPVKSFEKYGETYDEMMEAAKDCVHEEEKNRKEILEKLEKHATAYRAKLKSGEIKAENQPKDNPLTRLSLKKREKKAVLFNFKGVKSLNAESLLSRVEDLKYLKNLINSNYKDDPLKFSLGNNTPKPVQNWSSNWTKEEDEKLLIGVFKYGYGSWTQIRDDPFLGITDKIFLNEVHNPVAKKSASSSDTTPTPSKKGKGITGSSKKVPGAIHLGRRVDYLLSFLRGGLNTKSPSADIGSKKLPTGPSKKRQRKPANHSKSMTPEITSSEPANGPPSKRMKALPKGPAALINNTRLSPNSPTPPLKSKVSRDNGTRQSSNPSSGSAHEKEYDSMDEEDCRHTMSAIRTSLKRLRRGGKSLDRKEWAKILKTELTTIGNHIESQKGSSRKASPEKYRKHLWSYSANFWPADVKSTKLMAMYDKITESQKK

Protein translocase subunit SecA (Escherichia coli (strain K12)), sequence (P10408 whole entry): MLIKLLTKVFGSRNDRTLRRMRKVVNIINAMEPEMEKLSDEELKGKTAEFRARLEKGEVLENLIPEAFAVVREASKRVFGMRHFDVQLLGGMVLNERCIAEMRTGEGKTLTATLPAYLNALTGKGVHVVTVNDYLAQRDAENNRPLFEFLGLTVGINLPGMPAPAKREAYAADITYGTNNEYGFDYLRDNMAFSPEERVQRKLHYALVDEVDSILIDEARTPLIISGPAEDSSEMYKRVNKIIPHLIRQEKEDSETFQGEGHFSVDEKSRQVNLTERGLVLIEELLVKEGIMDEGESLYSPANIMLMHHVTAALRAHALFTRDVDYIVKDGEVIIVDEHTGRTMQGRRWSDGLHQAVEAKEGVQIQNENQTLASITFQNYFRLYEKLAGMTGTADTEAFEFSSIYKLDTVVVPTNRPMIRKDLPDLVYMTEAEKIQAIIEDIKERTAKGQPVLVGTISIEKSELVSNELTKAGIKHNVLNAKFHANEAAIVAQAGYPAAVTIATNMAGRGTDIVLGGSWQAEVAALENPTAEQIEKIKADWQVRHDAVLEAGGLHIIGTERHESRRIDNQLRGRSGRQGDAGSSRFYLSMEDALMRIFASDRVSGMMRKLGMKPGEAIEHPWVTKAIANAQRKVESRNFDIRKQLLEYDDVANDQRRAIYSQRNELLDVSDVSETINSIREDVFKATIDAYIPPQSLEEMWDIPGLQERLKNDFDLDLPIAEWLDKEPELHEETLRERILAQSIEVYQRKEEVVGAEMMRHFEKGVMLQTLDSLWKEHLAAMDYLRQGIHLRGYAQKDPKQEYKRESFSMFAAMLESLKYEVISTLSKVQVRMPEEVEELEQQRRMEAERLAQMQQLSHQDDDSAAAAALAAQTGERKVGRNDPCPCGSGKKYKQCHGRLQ

SMILES	Percent Effect [1] [%]	Percent Effect [2] [%]	Percent Effect [3] [%]	Percent Effect [4] [%]	Percent Effect (Trypanosoma cruzi) [%]	Percent Effect [5] [%]	Percent Effect [6] [%]	Percent Effect (Homo sapiens) [%]	Percent Effect [7] [%]	Percent Effect [8] [%]	Percent Effect [9] [%]
CCOCCn1nnc(C2(NC(=O)c3ccccc3)CCCC2)n1	-7.55	8	-2.14	0.531	-0.292	4.17	-18.8	-0.698	10.4	11.1	-4.99
CC(C)[C@H](NC(=O)NC1CCS(=O)(=O)C1)C(=O)Nc1cccnc1 (stereo partly specified)	1.55	9.33	-0.824	-4.96	-3.34	-8.28	13.1	17.4	3.17	12.8	-7.36
Cc1ccc(-c2nnc(CN3CCc4cnc(C)nc4C3)o2)cc1	-4.56	0	-17.5	15.5	11.2	-13.9	10.4	15.6	18.8	30.5	-10.7
O=C(c1cccc2c1OCO2)N1CCCC(n2cccn2)C1 (stereo unspecified)	-4.91	2.7	-10.6	1.58	-5.94	-1.2	8.29	10.5	0.493	3.7	-1.47
COCc1nc(C(=O)N2CCCC2c2c(C)nn(C)c2C)cs1 (stereo unspecified)	-0.948	-3.8	3.43	1.97	-1.33	0.645	-0.172	12	3.12	5.06	2.98
CN1CCN(Cc2nnc(C3CCN(CC4CC4)CC3)n2C)CC1	0.271	8.22	4.92	1.71	3.13	7.27	13.3	22.3	8.6	17.5	-3.38
CN(C)c1cc(CNC(=O)c2ccc(F)cc2F)ccn1	-4.79	28.6	-1.46	10.4	5.62	-1.78	8.11	8.43	5.83	24.4	-9.26
c1nc2c(c(C3CC3)n1)CCN(Cc1ccc3c(c1)OCO3)CC2	-2.79	-5.48	3.53	13.7	4.37	-0.399	7.45	8.17	6.25	1.24	-2.36
CC(C)c1nn(C)c(Cl)c1CNCc1ccc2c(c1)OCCO2	-4.72	10.5	2.72	8.57	3.27	-5.04	2.28	-34.1	5.42	16.1	0.827
CCn1cnnc1C1CCN(C(=O)c2ccccc2OC)CC1	-2.76	7.79	12.8	2.75	-4.68	-2.13	6.42	25.9	4.85	7.32	-3.6
CN1CC(=O)N(c2ccccc2)CC12CCN(Cc1cccnc1)C2 (stereo unspecified)	-2.77	0	0.129	2.38	-0.397	2	5.74	3.56	4.17	1.24	5.73
